The nature of assay [1]: qHTS assay to test for compound auto fluorescence at 590 nm (red) in HepG2 cells (AID 720674). In outline: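 Red autofluorescence (Ex/Em 540/590 nm, Rose Bengal sodium equivalents) was measured in HepG2 cells, 2,000 per well in MEM plus 10% FBS, plated overnight at 37 C. Readings were taken 1 hr after adding 23 nL compound or DMSO, at 37 C and 5% CO2.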
Assay [2] can be described thus: qHTS assay to test for compound auto fluorescence at 460 nm (blue) in HEK293 cells (AID 720678). In outline:
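Blue-channel (Ex/Em 405/460 nm) intensity measured in HEK293 cultures after overnight compound exposure at 37C; signal expressed relative to triamterene. Cells plated 2,000 per well in 10% dialyzed FBS medium and allowed 4-5 hr to attach.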

Assay [3] is described as follows: qHTS assay to test for compound auto fluorescence at 590 nm (red) in HEK293 cells (AID 720679). In outline:
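Red-channel autofluorescence (Ex/Em 540/590 nm; Rose Bengal sodium reference) was measured after overnight 37C, 5% CO2 exposure of attached HEK293 cells, 2,000 per well in medium with 10% dialyzed FBS.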

A short description of assay [4]: qHTS assay to test for compound auto fluorescence at 460 nm (blue) in HepG2 cells (AID 720687). Put shortly:
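Blue-channel autofluorescence (Ex/Em 405/460 nm, triamterene-equivalent) was measured after 1 hr compound exposure at 37 C, 5% CO2. Cells were HepG2, plated overnight at 37 C in MEM plus 10% FBS.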

Assay [5] is described as follows: qHTS assay to identify small molecule antagonists of the glucocorticoid receptor (GR) signaling pathway - cell viability counter screen (AID 720693). Also: nearly all actives have a fitted effect of over 55% in size.
The nature of assay [6]: qHTS assay for identifying genotoxic compounds that show differential cytotoxicity against isogenic chicken DT40 cell lines with known DNA damage response pathways - wild type cell line (AID 743012). Also: nearly all actives have a fitted effect of over 60% in size. Also: potency is read from the fitted curve at half-maximal effect. In outline:
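Viability by ATP luminescence (CellTiter-Glo, 30 min RT) after 40 h compound treatment at 37 C/5% CO2, using 300 parental DNA repair-proficient DT40 cells per well.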

A short description of assay [7]: qHTS assay for identifying genotoxic compounds that show differential cytotoxicity against isogenic chicken DT40 cell lines with known DNA damage response pathways - Rev3 mutant cell line (AID 743014). Also: nearly all actives have a fitted effect of over 55% in size. Also: potency is read from the fitted curve at half-maximal effect.
Assay [8] is described as follows: qHTS assay to identify small molecule antagonists of the androgen receptor (AR) signaling pathway - cell viability counter screen (AID 743033; also: nearly all actives have a fitted effect of over 45% in size; also: potency is read from the fitted curve at half-maximal effect).
A short description of assay [9]: qHTS assay to identify small molecule antagonists of the thyroid receptor (TR) signaling pathway - cell viability counter screen (AID 743064). Also: nearly all actives have a fitted effect of over 50% in size. Also: potency is read from the fitted curve at half-maximal effect. Put shortly:
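GH3.TRE-Luc cells, 4 h pre-plating; cpd + T3 1 nM final; 37 °C 23.5 h; CellTiter-Fluor 30 min; fluorescence read.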

For assay [10], the system named is thyroid hormone receptor (rat, GH3 cells). The experiment in a line: qHTS assay to identify small molecule agonists of the thyroid receptor (TR) signaling pathway (AID 743066; calls by dose curve).
Assay [11] deals with Peroxisome proliferator-activated receptor gamma (Homo sapiens) (UniProt P37231). The experiment in a line: qHTS assay to identify small molecule agonists of the peroxisome proliferator-activated receptor gamma (PPARg) signaling pathway (AID 743094; active = well fitted activation curve with a large enough effect in the signal ratio in the repeat runs, not every such curve was filed as active; inconclusive = weak or mixed curves, or effect the other way; inactive = no such curve, though single readings can be large or run the other way; the % refers to the signal ratio). In outline:
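Agonist activity was taken from a beta-lactamase reporter (FRET substrate, 1 h at room temperature) in HEK293H cells carrying a PPARg UAS-bla construct. Compounds in DMSO were incubated 17 h at 37C after a 5 h cell pre-incubation.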

Assay [12] is described as follows: qHTS assay for small molecule agonists of the p53 signaling pathway - cell viability (AID 651633; calls by dose curve; also: nearly all actives have a fitted effect of over 30% in size; also: potency is read from the fitted curve at half-maximal effect). In outline:
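Viability counter-read: CellTiter-Glo luminescence (30 min, room temperature) in the same p53RE-bla plates. These plates had been exposed to compounds for 16 h at 37 C.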

Assay [13] can be described thus: qHTS assay to test for compound auto fluorescence at 535 nm (green) in HepG2 cell free culture (AID 720686).
Assay [14] in a line: qHTS assay to identify small molecule antagonists of the estrogen receptor alpha (ER-alpha) signaling pathway - cell viability counter screen (AID 743074; calls by dose curve;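 also: HEK293 cells carrying ER-alpha-UAS-bla reporter stimulated with 17beta-estradiol; nearly all actives have a fitted effect of over 45% in size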; also: potency is read from the fitted curve at half-maximal effect).
The target of assay [15] is Nuclear receptor subfamily 1 group I member 2 (Homo sapiens) (UniProt O75469). The experiment in a line: CYP3A4 induction through human pregnane X receptor (PXR) by small molecules, qHTS assay (AID 1346984). Also: nearly all actives have a fitted effect of over 40% in size. In outline: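 Read-out is luminescence after One-Glo addition, following a 3 hr, 37C incubation with Luciferin-IPA CYP3A4 substrate (3uM final). Before that, compounds were on DPX-2 cells (HepG2 co-transfected with PXR element plus CYP3A4-promoter luciferase) for 24 hr at 37C.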

Assay [16] shares this target. The experiment in a line: Human pregnane X receptor (PXR) activation by small molecules, qHTS assay (AID 1346985). Also: nearly all actives have a fitted effect of over 40% in size. In outline:
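DPX-2 cells (HepG2 co-transfected with a PXR response element and a CYP3A4-promoter luciferase construct) were seeded at 2,000 per well, rested 5 hr at 37C, then exposed to DMSO-dissolved compounds for 24 hr. Activation was read as luciferase luminescence.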

The target in assay [17] is Estrogen receptor (Homo sapiens) (UniProt P03372). The experiment in a line: qHTS assay to identify small molecule agonists of the estrogen receptor alpha (ER-alpha) signaling pathway (AID 743075; calls by dose curve;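 also: HEK293 GripTite cells with ER-alpha and UAS-driven beta-lactamase reporter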; also: potency is read from the fitted curve at half-maximal effect).
Assay [18] has the same target. The experiment in a line: qHTS assay to identify small molecule agonists of the estrogen receptor alpha (ER-alpha) signaling pathway using the BG1 cell line (AID 743079). Also: nearly all actives have a fitted effect of over 20% in size.

The results in this text go back to PubChem BioAssay (Tox21).

Each structure is given as a SMILES string. “And” between values parts separate entries of the source, which are not always exact repeats. Equal entries are not always repeated. More than one record can exist for a structure, and the calls need not agree. The source made the active and inactive calls. Unless noted, calls follow the shape of the dose curve; as a rule, active = well fitted curve in the direction sought with a large enough effect in the repeat runs; inconclusive = weak or mixed curves; inactive = no such curve, though single readings can be large; an effect the other way counts as inactive or inconclusive.

Sequence of Peroxisome proliferator-activated receptor gamma (Homo sapiens) (P37231 whole entry, looked up): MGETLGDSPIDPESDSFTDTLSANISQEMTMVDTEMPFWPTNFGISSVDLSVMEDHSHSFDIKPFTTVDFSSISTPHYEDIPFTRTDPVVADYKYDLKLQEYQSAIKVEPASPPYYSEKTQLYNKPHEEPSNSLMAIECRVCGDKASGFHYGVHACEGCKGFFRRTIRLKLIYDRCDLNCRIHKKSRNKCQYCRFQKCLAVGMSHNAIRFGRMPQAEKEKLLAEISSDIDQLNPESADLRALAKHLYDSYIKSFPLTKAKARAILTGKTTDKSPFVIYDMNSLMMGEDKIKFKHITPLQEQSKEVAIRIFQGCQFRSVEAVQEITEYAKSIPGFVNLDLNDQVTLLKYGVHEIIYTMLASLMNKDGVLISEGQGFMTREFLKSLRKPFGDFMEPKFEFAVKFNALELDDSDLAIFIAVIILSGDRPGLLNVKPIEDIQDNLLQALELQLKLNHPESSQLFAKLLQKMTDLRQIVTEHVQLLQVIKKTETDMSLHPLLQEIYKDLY
Sequence of Estrogen receptor (Homo sapiens) (P03372 whole entry, looked up): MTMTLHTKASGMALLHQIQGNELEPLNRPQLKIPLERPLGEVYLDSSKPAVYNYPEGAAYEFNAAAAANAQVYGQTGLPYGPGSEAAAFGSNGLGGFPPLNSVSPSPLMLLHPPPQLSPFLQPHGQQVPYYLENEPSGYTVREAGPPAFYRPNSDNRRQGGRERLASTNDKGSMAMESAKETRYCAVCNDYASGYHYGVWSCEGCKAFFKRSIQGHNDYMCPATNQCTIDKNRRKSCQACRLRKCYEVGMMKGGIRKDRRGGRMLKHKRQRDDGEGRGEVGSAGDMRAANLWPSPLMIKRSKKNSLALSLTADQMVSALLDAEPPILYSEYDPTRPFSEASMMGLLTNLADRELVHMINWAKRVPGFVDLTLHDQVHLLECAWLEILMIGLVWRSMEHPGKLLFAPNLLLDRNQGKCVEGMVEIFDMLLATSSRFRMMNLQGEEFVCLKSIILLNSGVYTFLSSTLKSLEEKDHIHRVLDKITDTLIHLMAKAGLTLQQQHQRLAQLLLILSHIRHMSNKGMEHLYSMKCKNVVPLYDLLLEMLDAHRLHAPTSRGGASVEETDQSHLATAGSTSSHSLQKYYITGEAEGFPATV

As for `CCC/C=C/C=C/C(=O)O[C@H]1/C(=C/C(=O)OC)C[C@H]2C[C@H]([C@@H](C)O)OC(=O)C[C@H](O)C[C@@H]3C[C@H](OC(C)=O)C(C)(C)[C@](O)(C[C@@H]4C/C(=C/C(=O)OC)C[C@H](/C=C/C(C)(C)[C@]1(O)O2)O4)O3`, the molecule was classed as inactive in assay [1] and in assay [3]. Also, the Potency entry in assay [2], in assay [4], in assay [5], in assay [8], in assay [10] and in assay [11] was “inactive” throughout. For the same molecule, the figures for the Potency in assay [6], in assay [7] and in assay [9] were 3.8 nM (active), 3.8 nM (active) and 10.6 µM (active), respectively.

On to `CCC(=O)O[C@@](Cc1ccccc1)(c1ccccc1)[C@@H](C)CN(C)C`, for which the Potency result in assay [12], in assay [2], in [13], in assay [4], in [5] and in assay [6] was “inactive” each time. The Potency entry in assay [7], in [10], in [14], in assay [15] and in assay [16] was “inactive” in each case. The molecule was classed as inactive in assay [1] and in [3].

As for `Cc1cc(C)cc(C(=O)OC2C[C@H]3CC[C@@H](C2)N3C)c1` (stereo partly specified), the Potency result in [12], in assay [2], in assay [13], in [4], in [5] and in [8] was “inactive” each time. Moreover, the Potency result in [10], in assay [14], in [17] and in assay [18] was “inactive” throughout. The call in [1] and in assay [3] was inactive. For the same molecule, the Potency in assay [6] is 2980 nM (active); in assay [7], 1880 nM (active).

Regarding `Oc1cc[c]([Hg][Cl])cc1`, the Potency was 9.44 µM (active) and 16.8 µM (active) in assay [12]; 750 nM (active) and 841 nM (active) in [7]; 7.56 µM (active) and 19 µM (active) in assay [8]; 596 nM (active) and 841 nM (active) in assay [9]; 21.3 µM (active) and inactive in assay [14]; 21.3 µM [inconclusive] (active) in assay [17]. The call in assay [1] and in assay [3] was inactive. The Potency entry in assay [2], in [13], in assay [4] and in assay [15] was “inactive” throughout.

As to `CN=C1CN(O)C(c2ccccc2)=c2cc(Cl)ccc2=N1`, the Potency result in [12], in assay [2], in [13], in assay [4], in [5] and in [6] was “inactive” in each case. Moreover, the Potency result in [7], in assay [8], in assay [9], in assay [10], in assay [14] and in assay [17] was “inactive” throughout. The Potency entry in assay [18], in assay [11], in [15] and in [16] was “inactive” each time. Further, the outcome in [3] was inactive.

As to `CNC1(c2ccccc2Cl)CCCCC1=O` (stereo unspecified), the Potency entry in assay [12], in assay [2], in [13], in assay [4], in assay [5] and in [6] was “inactive” throughout. For the same molecule, the Potency result in [7], in [8], in assay [9], in assay [10], in [14] and in assay [17] was “inactive” in each case. In addition, the Potency entry in [18] and in assay [11] was “inactive” in each case. Moreover, the molecule was classed as inactive in assay [1] and in assay [3].

`CCC1(C)CC(=O)NC(=O)C1`: the Potency result in assay [12], in assay [2], in assay [13], in assay [4], in assay [5] and in assay [6] was “inactive” each time. Besides, the Potency result in assay [7], in assay [8], in assay [9], in [10], in assay [14] and in assay [17] was “inactive” throughout. Also, the Potency entry in [18], in [11], in assay [15] and in assay [16] was “inactive” in each case. The result in [1] and in [3] was inactive.
